Measurements published in the supplement of paper PMC12645437, “Orthogonal IMiD-Degron Pairs Induce Selective Protein Degradation in Cells” (ACS Chemical Biology, 2025).
The full ranking holds about 8,300 sequences; the median of “log2 fold change of degron read counts, EGFP-low vs EGFP+ sorted cells (limma voom), compound-induced degradation” is about -1.1, and the highest 2% start at about 3.2. The sample holds the highest values, similar sequences and a random draw of the others, so the mix is not that of the screen.

Target: T1, CRBN, Q96SW2
T1 chain: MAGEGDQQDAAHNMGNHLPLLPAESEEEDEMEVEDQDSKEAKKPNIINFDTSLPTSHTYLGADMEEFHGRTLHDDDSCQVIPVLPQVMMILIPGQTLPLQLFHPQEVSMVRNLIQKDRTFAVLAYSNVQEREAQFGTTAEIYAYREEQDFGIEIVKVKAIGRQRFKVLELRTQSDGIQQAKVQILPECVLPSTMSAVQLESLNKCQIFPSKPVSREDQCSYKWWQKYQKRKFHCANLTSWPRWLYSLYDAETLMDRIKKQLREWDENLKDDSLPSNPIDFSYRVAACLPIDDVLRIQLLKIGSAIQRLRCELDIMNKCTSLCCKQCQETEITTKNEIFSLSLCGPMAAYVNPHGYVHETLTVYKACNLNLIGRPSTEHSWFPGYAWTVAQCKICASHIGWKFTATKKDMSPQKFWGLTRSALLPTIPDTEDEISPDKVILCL
Test: log2 fold change of degron read counts, EGFP-low vs EGFP+ sorted cells (limma voom), compound-induced degradation; higher = more compound-induced degradation of the degron-EGFP fusion; degrons are variants of IKZF1/3 zinc finger 2; compound dose not given here
Conditions: Jurkat, 18 h
Procedure: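 Pooled library of 8380 IKZF3 ZF2 degron mutants (positions 146-167 varied within the IKZF3 130-189 degron; only the varied core is printed, flanks not printed) fused to EGFP with IRES-mCherry, lentivirally expressed in Jurkat cells. mCherry+ cells were treated with one IMiD compound for 18 h (dose not stated) and FACS-sorted into EGFP-low and EGFP+ populations. Degron sequences were counted by NGS, and log2FC (EGFP-low vs EGFP+) was estimated by limma voom over 3 biological replicates.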

[1] = compound: compound 19 (5-tert-butyl-thalidomide)
[2] = compound: compound 22 (5-morpholino-thalidomide)
[3] = compound: compound 33 (diphenyl IMiD analogue)
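Further: pooled lentiviral library of zinc finger degron-EGFP fusions in mCherry-positive Jurkat cells, FACS-sorted after compound exposure, with degron abundance counted by next-generation sequencing.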

FECPQCGAPFTQKGNLLRHIKL [46F_47E_49P_50Q_52G_53A_54P_55F_67L_, Q9UKT9]
log2 fold change of degron read counts [1]: -2.11
log2 fold change of degron read counts [2]: -2.37
log2 fold change of degron read counts [3]: -1.67
log2 fold change of degron read counts (compound: thalidomide): -1.19

FMCNQCGAKFTQKGNLLRHIKL [46F_47M_49N_50Q_52G_53A_54K_55F_67L_, Q9UKT9]
log2 fold change of degron read counts [1]: -2.87
log2 fold change of degron read counts [2]: -2.47
log2 fold change of degron read counts [3]: -2.42
log2 fold change of degron read counts (compound: thalidomide): -2.11

LECEICGFGCTQKGNLLRHIKL [46L_47E_49E_50I_52G_53F_54G_55C_67L_, Q9UKT9]
log2 fold change of degron read counts [1]: -0.956
log2 fold change of degron read counts [2]: -2.31
log2 fold change of degron read counts [3]: -1.15
log2 fold change of degron read counts (compound: thalidomide): -0.202

FMCDVCGAQFTQKGNLLRHIKL [46F_47M_49D_50V_52G_53A_54Q_55F_67L_, Q9UKT9]
log2 fold change of degron read counts [1]: -1.67
log2 fold change of degron read counts [2]: -1.16
log2 fold change of degron read counts [3]: 1.5
log2 fold change of degron read counts (compound: thalidomide): -0.932

FHCNICGACFTQKGNLLRHIKL [46F_47H_49N_50I_52G_53A_54C_55F_67L_, Q9UKT9]
log2 fold change of degron read counts [1]: 1.16
log2 fold change of degron read counts [2]: 1.39
log2 fold change of degron read counts [3]: 0.659
log2 fold change of degron read counts (compound: thalidomide): -0.53

FGCNQCGHWFTQKGNLLRHIKL [46F_47G_49N_50Q_52G_53H_54W_55F_67L_, Q9UKT9]
log2 fold change of degron read counts [1]: -0.98
log2 fold change of degron read counts [2]: -1.42
log2 fold change of degron read counts [3]: -1.2
log2 fold change of degron read counts (compound: thalidomide): -0.959

FNCPQCGAGFTQKGNLLRHIKL [46F_47N_49P_50Q_52G_53A_54G_55F_67L_, Q9UKT9]
log2 fold change of degron read counts [1]: -0.184
log2 fold change of degron read counts [2]: -2.36
log2 fold change of degron read counts [3]: -1.35
log2 fold change of degron read counts (compound: thalidomide): -2.07

FCCEICGACFTQKGNLLRHIKL [46F_47C_49E_50I_52G_53A_54C_55F_67L_, Q9UKT9]
log2 fold change of degron read counts [1]: 2.78
log2 fold change of degron read counts [2]: 2.06
log2 fold change of degron read counts [3]: 2.71
log2 fold change of degron read counts (compound: thalidomide): 2.24

FKCEICGACFTQKGNLLRHIKL [46F_47K_49E_50I_52G_53A_54C_55F_67L_, Q9UKT9]
log2 fold change of degron read counts [1]: -0.172
log2 fold change of degron read counts [2]: -3.02
log2 fold change of degron read counts [3]: -3.63
log2 fold change of degron read counts (compound: thalidomide): -0.785

FSCEICGACFTQKGNLLRHIKL [46F_47S_49E_50I_52G_53A_54C_55F_67L_, Q9UKT9]
log2 fold change of degron read counts [1]: 3.31
log2 fold change of degron read counts [2]: 2.47
log2 fold change of degron read counts [3]: 2.56
log2 fold change of degron read counts (compound: thalidomide): 1.4

FYCEICGACFTQKGNLLRHIKL [46F_47Y_49E_50I_52G_53A_54C_55F_67L_, Q9UKT9]
log2 fold change of degron read counts [1]: 3.73
log2 fold change of degron read counts [2]: 3.6
log2 fold change of degron read counts [3]: 2.92
log2 fold change of degron read counts (compound: thalidomide): 1.43

FGCEICGACFTQKGNLLRHIKL [46F_47G_49E_50I_52G_53A_54C_55F_67L_, Q9UKT9]
log2 fold change of degron read counts [1]: 3.4
log2 fold change of degron read counts [2]: 2.93
log2 fold change of degron read counts [3]: 2.06
log2 fold change of degron read counts (compound: thalidomide): 1.14

FRCEICGACFTQKGNLLRHIKL [46F_47R_49E_50I_52G_53A_54C_55F_67L_, Q9UKT9]
log2 fold change of degron read counts [1]: 0.0911
log2 fold change of degron read counts [2]: -0.251
log2 fold change of degron read counts [3]: 1.83
log2 fold change of degron read counts (compound: thalidomide): 1.53

FVCEICGACFTQKGNLLRHIKL [46F_47V_49E_50I_52G_53A_54C_55F_67L_, Q9UKT9]
log2 fold change of degron read counts [1]: 0.542
log2 fold change of degron read counts [2]: 1.78
log2 fold change of degron read counts [3]: 2.28
log2 fold change of degron read counts (compound: thalidomide): 2.75

FTCEICGACFTQKGNLLRHIKL [46F_47T_49E_50I_52G_53A_54C_55F_67L_, Q9UKT9]
log2 fold change of degron read counts [1]: 1.77
log2 fold change of degron read counts [2]: 2.36
log2 fold change of degron read counts [3]: 2.49
log2 fold change of degron read counts (compound: thalidomide): 2.86

FQCEICGACFTQKGNLLRHIKL [46F_47Q_49E_50I_52G_53A_54C_55F_67L_, Q9UKT9]
log2 fold change of degron read counts [1]: 1.23
log2 fold change of degron read counts [2]: 3.08
log2 fold change of degron read counts [3]: 2.71
log2 fold change of degron read counts (compound: thalidomide): 3.48

FDCEICGACFTQKGNLLRHIKL [46F_47D_49E_50I_52G_53A_54C_55F_67L_, Q9UKT9]
log2 fold change of degron read counts [1]: 1.52
log2 fold change of degron read counts [2]: -0.309
log2 fold change of degron read counts [3]: 0.629
log2 fold change of degron read counts (compound: thalidomide): 0.633

FMCEICGACFTQKGNLLRHIKL [46F_47M_49E_50I_52G_53A_54C_55F_67L_, Q9UKT9]
log2 fold change of degron read counts [1]: 0.319
log2 fold change of degron read counts [2]: 0.12
log2 fold change of degron read counts [3]: 2.53
log2 fold change of degron read counts (compound: thalidomide): 1.09

FECEICGACFTQKGNLLRHIKL [46F_47E_49E_50I_52G_53A_54C_55F_67L_, Q9UKT9]
log2 fold change of degron read counts [1]: 0.505
log2 fold change of degron read counts [2]: -1.14
log2 fold change of degron read counts [3]: 1.9
log2 fold change of degron read counts (compound: thalidomide): 2.35
